This is a sample that favours compounds with a hit; in the whole collection about 3.1% have one here.
HSP90 refold inh: HSP90 inhibitors, primary screen, cell lysate, luminescence; Heat shock protein HSP 90 (rabbit reticulocyte lysate; luciferase refolding); Rabbit reticulocyte lysate, luciferase refolding luminescence, 3 h; inhibition, % at 5.6 µM; 290,000 tested, 0.91% active; AID 1789, 2009;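 active = inhibition above the screen-wide mean plus 3 SD, computed separately per campaign, cut at about 16% in these data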;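 also: inhibitors lower the luminescence because luciferase stays unfolded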
HIF activator: HIF pathway transcriptional activators, primary screen, cell-based, U2OS HRE-luciferase, luminescence; U2OS HRE-luciferase reporter; normalized: DMSO 0%, desferrioxamine 100%; activation, % at 7.5 µM (by protocol); 300,000 tested, 0.32% active; AID 1910, 2009;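 active = mean activation of at least 10% of the iron chelator positive control signal, with at least half of replicates also reaching 10%; inconclusive = mean and replicate majority disagree about reaching 10%; inactive = mean and most replicates under 10%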
HSF1 activator: HSF-1 activators, primary screen, NIH3T3-HGL cells, MG132 stress, luminescence, single point. NIH3T3-HGL HSF-1 luciferase reporter, 8 h; 100% = twice DMSO control signal. activation, % at 9 µM. 300,000 tested, 1.7% active. AID 504408, 2011;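 active = mean replicate activation of at least 50% with a set share of replicates each reaching 50%; inconclusive = only one of those two conditions met; inactive = mean below 50% and too few replicates reaching it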
ARNT-TACC3 inh: disruptors of ARNT/TACC3 protein interaction, primary screen, biochemical, AlphaScreen, single concentration | AlphaScreen His-ARNT PAS-B/GST-TACC3 binding, luminescence; TACC3 fragment carries E629A point mutation | inhibition, % at 9.99 µM | 390,000 tested, 0.66% active | AID 623870, 2012;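 active = mean inhibition of replicates at least 50% and at least half of replicates each reaching 50%; inconclusive = half or more replicates reach 50% but mean below 50%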
HSF1 inhib: HSF1 inhibitors in luciferase reporter cells, primary screen, cell-based, NIH3T3, luminescence | NIH3T3-HGL HSE-luciferase, MG132-induced, luminescence 8 h; active compounds read low | activity change, negative = inhibition, % at 7.5 µM (by protocol) | 300,000 tested, 0.77% active;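 active = more than half of replicate wells show activity change below -50%, luminescence cut by over half; inconclusive = some wells, but at most half, below -50%; inactive = no replicate well below -50%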;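 also: luciferase reports HSF-1 transcriptional activity via heat shock element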
HSP90 confirm: HSP90 inhibitors, confirmation, cell lysate, luminescence; rabbit reticulocyte lysate, luciferase refolding luminescence, 3 h; inhibition, % at 5.9 µM; 2,300 tested, 64% active; shares compounds with HSP90 refold inh; in the data active = inhibition above about 18%
luciferase ctr: firefly luciferase inhibitors, HSP90 counter-screen, confirmation, artefact control for HSP90 inhibitor project, biochemical, luminescence, triplicate; purified native firefly luciferase; inhibition, % at 5.9 µM; shares compounds with HSP90 refold inh; 2,300 tested, 48% active;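 active = inhibition above the mean inhibition of all tested sample wells plus 3 SD, cut at about 10% in these data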
Target sequence (P08659 whole entry, looked up): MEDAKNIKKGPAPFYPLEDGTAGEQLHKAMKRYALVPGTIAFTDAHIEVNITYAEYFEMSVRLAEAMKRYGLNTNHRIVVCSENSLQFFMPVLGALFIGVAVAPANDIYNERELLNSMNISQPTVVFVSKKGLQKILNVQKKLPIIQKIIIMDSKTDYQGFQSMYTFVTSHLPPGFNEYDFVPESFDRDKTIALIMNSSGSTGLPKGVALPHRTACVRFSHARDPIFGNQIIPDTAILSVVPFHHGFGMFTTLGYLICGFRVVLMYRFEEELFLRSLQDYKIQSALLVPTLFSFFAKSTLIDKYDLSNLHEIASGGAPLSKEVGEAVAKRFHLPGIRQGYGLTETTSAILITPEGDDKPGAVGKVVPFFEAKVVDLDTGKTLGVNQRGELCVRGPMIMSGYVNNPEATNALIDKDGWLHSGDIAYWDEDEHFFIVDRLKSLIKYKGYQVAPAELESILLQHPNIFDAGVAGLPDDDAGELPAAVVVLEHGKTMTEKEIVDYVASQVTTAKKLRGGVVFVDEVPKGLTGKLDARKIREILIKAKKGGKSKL
Large screens that a line does not name were inactive (follow-up assays come after a bar, where shown).

Cc1ccc2oc(/N=C(\N)NC(=O)C(C)(C)C)nc2c1	HSP90 refold inh 81, HSF1 inhib -91 | HSP90 confirm 85 | luciferase ctr 83
O=C(Nc1nc(-c2ccc([N+](=O)[O-])cc2)cs1)c1c(F)cccc1F	none
COc1ccc(CN(C)C[C@H]2OCCCC[C@@H](C)Oc3ccc(NC(=O)Nc4ccccc4)cc3C(=O)N([C@H](C)CO)C[C@H]2C)cc1	none (no result: HSP90 refold inh, HIF activator, HSF1 activator, HSF1 inhib)
CCCCN1C(C)=CC(=C2C(=O)c3ccccc3C2=O)C=C1C	HSP90 refold inh 17 | HSP90 confirm 43 | luciferase ctr 31
Cc1cc(-c2csc(NC(=O)c3cccc(S(=O)(=O)N(C)C)c3)n2)c(C)n1-c1ccccc1	none
C[C@@H]1CCCCO[C@@H](CN(C)C(=O)NC2CCCCC2)[C@@H](C)CN([C@H](C)CO)C(=O)c2cc(NC(=O)Nc3ccc4c(c3)OCO4)ccc2O1	none (no result: HSP90 refold inh, HIF activator, HSF1 activator, HSF1 inhib)
O=C(Nc1nc2cc3c(cc2s1)OCCO3)c1ccco1	HSP90 refold inh 78, HSF1 inhib -55 | HSP90 confirm 91 | luciferase ctr 89
O=C(CSc1nnc(-c2ccccc2)n1-c1ccc(Cl)cc1)NC1CCS(=O)(=O)C1 (stereo not drawn)	none
Cc1nc(-c2ccc([N+](=O)[O-])cc2)sc1C(=O)O	HSP90 refold inh 18 | HSP90 confirm 18 | luciferase ctr inactive
Cc1cc(C(=O)N/N=C/c2ccc(O)c(O)c2O)c(C)n1-c1ccccc1	HSP90 refold inh 17 | HSP90 confirm inactive | luciferase ctr inactive
C[C@@H]1CN([C@H](C)CO)C(=O)c2cccc(NC(=O)NC3CCCCC3)c2O[C@H]1CN(C)Cc1ccc(Cl)c(Cl)c1	none (no result: HSP90 refold inh, HIF activator, HSF1 activator, HSF1 inhib)
COc1cccc(Nc2nc(-c3sc(NC(=O)CC(C)C)nc3C)cs2)c1	none
CC(OC(=O)CN1C(=O)NC(C)(C)C1=O)C(=O)c1ccccc1 (stereo not drawn)	none
COc1ccc(/C=N\Nc2ccccc2[N+](=O)[O-])c(C(=O)O)c1OC	HSP90 refold inh 18 | HSP90 confirm inactive | luciferase ctr inactive
Cc1ccoc1C(=O)Nc1ccc2ccccc2c1	HSP90 refold inh 24.2 | HSP90 confirm 55.6 | luciferase ctr 46.9
Cc1c(C(=O)Nc2ccccc2)cn2c(nc3ccccc32)c1C#N	HSP90 refold inh 35 | HSP90 confirm inactive | luciferase ctr inactive
COc1cc(OC)nc(NC(=O)NS(=O)(=O)c2ccccc2Cl)n1	none
Cc1cccc(S(=O)(=O)N[C@@H]2CC[C@H](CCNC(=O)CCN3CCCCC3)O[C@@H]2CO)c1	none (no result: HSP90 refold inh, HIF activator, HSF1 activator, HSF1 inhib)
N#Cc1cc[n+](CC(=O)c2ccc(NC(=O)c3ccccc3)cc2)cc1	HSP90 refold inh 21.5 | HSP90 confirm inactive | luciferase ctr inactive
Cc1ccnc(NC(=O)/C=C/c2ccccc2Cl)c1	HSP90 refold inh 34.7 | HSP90 confirm 58.1 | luciferase ctr 46.9
COc1cccc(S(=O)(=O)N[C@H]2C=C[C@@H](CC(=O)NCc3ccncc3)O[C@H]2CO)c1	none (no result: HSP90 refold inh, HIF activator, HSF1 activator, HSF1 inhib)
O=C(Oc1ccc[nH]c1=O)c1cc([N+](=O)[O-])cc([N+](=O)[O-])c1	none | HSP90 confirm inactive | luciferase ctr inactive
Cc1noc(C)c1NC(=O)NCC[C@H]1CC[C@@H](NC(=O)c2ccc(F)cc2)[C@H](CO)O1	none (no result: HSP90 refold inh, HIF activator, HSF1 activator, HSF1 inhib)
CCc1ccc(/C=C2\SC(N3CCCC3)=NC2=O)cc1	HSP90 refold inh 26 | HSP90 confirm inactive | luciferase ctr 12
CCOc1cc(/C=C2/C(=O)N(c3ccccc3)N=C2C)ccc1OC(=O)c1ccco1	HSP90 refold inh 27.0 | HSP90 confirm inactive | luciferase ctr inactive
C/C(=N\NC(=O)c1ccccc1O)c1cccs1	HSP90 refold inh 23.4 | HSP90 confirm 40.3 | luciferase ctr 44.3
COCCNC(=O)[C@H]1[C@H](CO)[C@H]2Cn3c(cccc3=O)[C@@H]1N2Cc1cc(F)ccc1F	none (no result: HSP90 refold inh, HIF activator, HSF1 activator, HSF1 inhib)
CC(=O)c1sc(NCc2ccccc2)nc1C	none
Cc1cccc(NC(=O)CSc2nc3ccc(NC(=O)CSc4nnnn4-c4ccccc4)cc3s2)c1C	HSP90 refold inh 55 (no result: HIF activator, HSF1 activator, ARNT-TACC3 inh, HSF1 inhib) | HSP90 confirm 22 | luciferase ctr inactive
O=C(C[C@@H]1CC[C@H]2[C@@H](COC[C@H](O)CN2Cc2cccc(Cl)c2)O1)NCC1CCCCC1	none (no result: HSP90 refold inh, HIF activator, HSF1 activator, HSF1 inhib)
COc1ccc(-c2ccc(C(=O)O)o2)c([N+](=O)[O-])c1	none
COc1ccccc1-n1ccnc(SCC(=O)NC2CCCC2)c1=O	none (no result: HSP90 refold inh)
COc1ccccc1CN1C[C@H](C)[C@H](OC)CN(C)C(=O)c2cc(NC(C)=O)ccc2OC[C@H]1C	none (no result: HSP90 refold inh, HIF activator, HSF1 activator, HSF1 inhib)
Cc1ccc(-c2cc(-c3ccccc3)no2)c(O)c1	none
CN1CCN(S(=O)(=O)c2ccc(NC(=S)NC(=O)C(C)(C)C)cc2)CC1	none (no result: HSF1 activator, HSF1 inhib)
CCCN1C=CC(=C2C(=O)c3ccccc3C2=O)C=C1	HSP90 refold inh 92, HSF1 inhib -83 | HSP90 confirm 96 | luciferase ctr 91
O=C(Cc1ccccc1)N[C@H]1C=C[C@@H](CC(=O)N2CCOCC2)O[C@@H]1CO	none (no result: HSP90 refold inh, HIF activator, HSF1 activator, HSF1 inhib)
Cc1ccc(-c2onc3ccc(C=O)cc23)cc1	HSP90 refold inh 50 | HSP90 confirm inactive | luciferase ctr inactive
CC(C)C(=O)Nc1nc2cc3c(cc2s1)OCCO3	HSP90 refold inh 28 | HSP90 confirm 40 | luciferase ctr 34
COc1ccc(NC(=O)/C(C#N)=C/c2ccc(-c3ccccc3C(=O)O)o2)cc1	none
CS(=O)(=O)c1ccc2nc(NC(=O)c3ccco3)sc2c1	none
COC(=O)C[C@H]1C[C@@H]2c3cc(NC(=O)Nc4ccc(C(F)(F)F)cc4)ccc3O[C@@H]2[C@@H](CO)O1	none (no result: HSP90 refold inh, HIF activator, HSF1 activator, HSF1 inhib)
Cc1cnc(NC(=O)COc2ccc3c(c2)CCC3)s1	HSP90 refold inh 18 | HSP90 confirm 32 | luciferase ctr 23
C/C(=N\NC(=O)C1COc2ccccc2O1)c1ccc(C)o1 (stereo not drawn)	none
CC[C@@H](C)[C@H](NC(=O)Cc1c(C)c2cc3c(C)coc3c(C)c2oc1=O)C(=O)O	none
c1ccc(-n2cnc3cc(NCc4cccs4)ccc32)cc1	HSP90 refold inh 51.3, HSF1 inhib -66.6 | HSP90 confirm 62.6 | luciferase ctr 60.7

Compound activity (PubChem)
